Results on ten compounds are retold here after ChEMBL document CHEMBL1157539, “Thousands of chemical starting points for antimalarial lead identification” (Nature, 2010).

Assay type in all cases: functional
Experiment [1] concerns Plasmodium falciparum. The experiment in a line: GSK_TCMDC: Inhibition of Plasmodium falciparum 3D7 in whole red blood cells, using parasite LDH activity as an index of growth. Test compounds present at 2uM.
For experiment [2], the system named is Plasmodium falciparum. As to the kind of experiment: GSK_TCMDC: Inhibition of Plasmodium falciparum Dd2 in whole red blood cells, using parasite LDH activity as an index of growth. Test compounds present at 2uM.
For another experiment, the system named is HepG2. As to the kind of experiment: GSK_TCMDC: Percent inhibition of human HepG2 cell line. Test compounds present at 10uM.

What is called Inhibition is how much of the control response was suppressed. A low value points to a weak effect. For `O=C(O)/C=C\C(=O)O.O=c1c2sc(-c3ccc(Cl)cc3)cc2ncn1Cc1ccc(OCCN2CCCC2)c2ccccc12`, the Inhibition in the experiment on Plasmodium falciparum [1] was 100%; in the experiment on Plasmodium falciparum [2], 81%; with HepG2, 38%.
The like results for `COc1ccc(C(=O)COc2cccc(/C=C/C(=O)O)c2)cc1OC` were, in that order, 84%, 28% and 44%.
On the same counts, the results for `COc1ccccc1CN1CCC(NC(=O)c2ccc(-c3cccc(Cl)c3)s2)CC1.O=C(O)C(F)(F)F` are 84%, 9% and 49%.
The like results for `CC(C)(C)OC(=O)NCCc1cccc(-c2c[nH]c3ncc(-c4cccc(NS(C)(=O)=O)c4)cc23)c1` were, in that order, 97%, 71% and 16%.
On to `CC(C)(CNCc1ccc(Cl)cc1)c1nc(-c2ccc(Cl)c(O)c2)c(-c2ccncc2)[nH]1.Cl`, for which the Inhibition was 100% with Plasmodium falciparum [1], 98% in the experiment on Plasmodium falciparum [2] and 86% with HepG2.
Take `COc1ccccc1Nc1nc(C)cc(NCc2ccc(-c3c(C)noc3C)cc2)n1`: the Inhibition in the experiment with Plasmodium falciparum [1] was found to be 98%; in the experiment with Plasmodium falciparum [2], 13%; in the experiment with HepG2 it was 12%.
On the same counts, the results for `CC(C)N1CCN(C(=O)c2ccc(CNCCCN3CCN(c4ccccc4C(F)(F)F)CC3)s2)CC1.Cl` are 98%, 42% and 32%.
The like results for `Cc1cccn2c(=O)c3cc(C(=O)NCCN4CCOCC4)c(=N)n(CCc4ccccc4)c3nc12` were, in that order, 100%, 85% and 13%.
On the same counts, the results for `Cc1ccc(C(C(=O)Nc2ccc(N3CCNCC3)c(Cl)c2)c2ccccc2)cc1` (stereo not given) are 97%, 93% and 23%.
Take `CC(C)C[C@H](Nc1ccnc(NCC2CCCCC2)n1)C(=O)Nc1ccccc1.O=C(O)C(F)(F)F`: the Inhibition stood at 87% with Plasmodium falciparum [1], 42% in the experiment with Plasmodium falciparum [2] and 6% in the experiment on HepG2.
